Screening data from PubChem BioAssay.
HCV inhibitor: blocks hepatitis C virus. Huh7.5.1 HCVcc-Cre infection, luciferase reporter, 44 h. Potency, µM (series often up to 41.8 µM), usual class: inhibitors. hit rate 3.4% among 340,000
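After 44 h co-culture of compound, cells and HCVcc-Cre (~0.5 moi), substrate is added for 15 min at room temperature and luciferase measured over 15 sec. Cells were seeded at 1,000/well and pre-cultured 4 h.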
Pf growth 96h: inhibits malaria parasite growth, 96 h; P. falciparum luciferase reporter growth, 96 h; hit rate 6.9% among 320,000; AID 504834; Potency, µM (doses to about 28.7 µM), actives largely listed as inhibitors
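Two parasite generations (96 h, 37 C, 5% CO2) of compound exposure in infected erythrocytes (0.05% parasitemia, 2% hematocrit). Luciferase-reporter P. falciparum; decreased luminescence indicates inhibited growth, aimed at apicoplast-acting delayed death.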
HCMV inh: blocks human cytomegalovirus replication. HFF cells, HCMV-luciferase reporter, 72 h; hits give low values. activity change, negative = inhibition, % at 57.5 µM. hit rate 4.5% among 410,000. AID 1259415; in the data active = activity change below about -60%; inconclusive = no clear call, values can overlap the other calls; inactive = above about -39%
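Steps: HFFs plated, 16 h 37C; compounds added; HCMV-luciferase added to MOI 1 PFU/cell; 72 h 37C; OneGlo reagent, 5 min room temperature; luminescence read, normalized to controls.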
SARS PLP yeast: SARS-CoV PLP inhibition in yeast. S. cerevisiae expressing SARS-CoV PLpro, growth rescue. Potency, µM (series often up to 32.9 µM), actives largely listed as activators. hit rate 0.19% among 330,000. AID 485353; calls by dose curve; also: nearly all actives have a fitted effect of over 55% in size
Pf growth 48h: inhibits P. falciparum growth in the first generation, 48 h | P. falciparum luciferase growth in erythrocytes, 48 h | Potency, µM (highest dose often 28.7 µM), usual class: inhibitors | hit rate 5.9% among 310,000 | AID 504832
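Growth was read as firefly luciferase luminescence after a 48 h, 37 C, 5% CO2 exposure of compounds to reporter-bearing P. falciparum cultures (0.1% parasitemia, 2% hematocrit final) in Albumax-supplemented RPMI 1640.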
Sm TGR block: blocks Schistosoma mansoni thioredoxin glutathione reductase; Q962Y6; purified TGR, DTNB reduction, TNB absorbance 405 nm; Potency, µM (titrated, usually from 114 µM), most hits filed as inhibitors; hit rate 3% among 360,000; AID 485364; also: nearly all actives have a fitted effect of over 60% in size
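TGR 20 nM + NADPH 100 uM (dispensed conc.), cpd preinc 15 min RT; start with NADPH (500 uM addition) then DTNB (15 mM addition). Kinetic TNB absorbance, 405 nm filter. Four-parameter Hill fit across titration.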
Numbers stand for hits; i = inactive; ? = inconclusive; nt = not tested or not shown; + = active, no number; [ ] = remark or other dose. The list is not random: actives were taken first. Their share in the collection is about 15%. Unless noted, calls follow the shape of the dose curve; as a rule, active = well fitted curve in the direction sought with a large enough effect; inconclusive = small, poorly fitted or top-dose-only effect, or another doubt; inactive = no such curve, though single readings can be large; an effect the other way counts as inactive or inconclusive.

SMILES | HCV inhibitor | Pf growth 96h | HCMV inh | SARS PLP yeast | Pf growth 48h | Sm TGR block
O=C1NC(=O)C2(CCCCC2C2CCCCC2)N1 (configuration not stated) | i | nt | i | nt | nt | nt
Cc1cccc(N(C(=O)CCC(=O)Nc2cccnc2)C(C(=O)NC2CCCC2)c2ccncc2)c1 (configuration not stated) | i | 12µM | i | i | ? | i
CC(=O)Nc1nc2n(n1)C(c1ccccc1)C=C(c1ccccc1)N2 (configuration not stated) | i | 5.22µM | nt | i | i | 3.98µM
CCOC(=O)C1=C[C@@H](C(C)(C)C)N(S(=O)(=O)c2ccccc2C)[C@H]1c1ccc(Cl)cc1 | nt | nt | -77 | nt | nt | nt
COCCC1CCCCN1C(=O)c1cc(COc2ccc(C)nc2)on1 (configuration not stated) | nt | ? | ? | i | i | i
C=C(C)CNC(=S)N1CCN(C(c2ccccc2)c2ccccc2)CC1 | i | i | i | i | ? | i
COc1ccc(-n2nc3c(N4CCC(C(=O)NCc5ccccc5C)CC4)nnc(C)c3c2C)cc1 | 11µM | ? | ? | i | ? | i
Clc1ccsc1-c1csc(-c2cccnc2)n1 | 14µM | ? | i | i | nt | i
CC1=CC(=O)C(C(C)C)=C/C1=N/OS(=O)(=O)c1ccccc1 | 6.3µM | ? | -89 | i | 0.47µM | 25µM
CC1CCc2ccccc2N1CC(=O)Nc1cccc(S(=O)(=O)N2CCCC2)c1 (configuration not stated) | 32µM | ? | i | i | 12µM | i
O=C(NCc1nc(-c2ccc(C(F)(F)F)cc2)no1)Nc1cc(Cl)cc(Cl)c1 | i | ? | -96 | i | ? | i
O=C1C(Cc2ccccc2)Nc2ncnc(N3CCN(c4ccccc4)CC3)c2N1Cc1ccc(Cl)cc1 (configuration not stated) | ? | 9.28µM | i | i | 3.7µM | i
O=C(c1cccs1)N1CCc2c([nH]c3ccccc23)C1c1ccccn1 (configuration not stated) | i | i | i | i | ? | i
Cc1ccc(C)c(N2CCN(C(=O)c3cc4cc5ccc(C)cc5nc4o3)CC2)c1 | nt | nt | i | nt | nt | i
Cc1ccc2nc3c(c(N)c2c1)CCN3C | ? | ? | i | i | i | i
Cc1ccc2cccc(OCC(=O)Nc3cccc(S(=O)(=O)N4CCCC4)c3)c2n1 | 5.62µM | ? | i | i | 9.28µM | i
CN(C)C(=O)CSc1nnc(-c2cccnc2)n1-c1ccccc1 | i | ? | i | i | nt | i
Cc1ccc(C)c(S(=O)(=O)N2CCCC2CNC(=O)C(=O)NC2CC2)c1 (configuration not stated) | i | i | i | i | ? | i
CN(CC(=O)Nc1ccncc1)S(=O)(=O)c1ccc(Br)cc1 | i | ? | ? | i | nt | i
O=C(CCN1C(=O)/C(=C/c2ccccc2Cl)SC1=S)NNC(=O)c1ccccc1O | i | i | i | i | i | i
COc1ccccc1C1=Nn2c(nnc2C2CCCCC2)SC1 | i | i | ? | i | ? | i
COCCOC(=O)/C(=C\c1cc(C(C)(C)C)c(O)c(C(C)(C)C)c1)C(C)=O | i | ? | i | i | i | 39.8µM
COc1cccc(NC(=O)[C@H](C)NC(=O)C2CCN(S(=O)(=O)c3ccc(C)cc3)CC2)c1 | i | i | i | i | i | i
COC(=O)c1ccc(Nc2nc(-c3ccc(C)cc3)nc3ccccc23)cc1 | nt | nt | i | nt | nt | i
Cc1nonc1N1CCN(Cc2cn[nH]c2-c2ccc(F)cc2F)CC1 | i | ? | i | i | i | i
SMILES | HCV inhibitor | Pf growth 96h | HCMV inh | SARS PLP yeast | Pf growth 48h | Sm TGR block
Cc1ccccc1CN1CCN(C2CCC2)CC1CCO (configuration not stated) | i | 15µM | i | i | i | i
COc1cc(CNCCc2c[nH]c3ccccc23)ccc1OCc1ccc(F)cc1 | 13µM | nt | i | i | ? | i
CCN(CC)CCN1C(=O)C(O)=C(C(=O)c2cccs2)C1c1ccc(C)o1 (configuration not stated) | i | ? | i | i | i | 28.2µM
COC(=O)C1=C(Nc2ccc(C)cc2)C=C(C)C(C(=O)OC)C1c1cccc(OC)c1 (configuration not stated) | ? | 1.7µM | i | i | 2.6µM | i
Cc1cccc(-c2noc(CCCC(=O)NCc3ccco3)n2)c1 | nt | nt | i | nt | nt | i
O=C(NC1CCCC1)C(c1ccccc1F)N(C(=O)c1ccco1)C1CCCC1 (configuration not stated) | ? | i | i | i | ? | i
O=C(Nc1ccc(F)cc1)N(Cc1cccs1)Cc1cc2cc3c(cc2[nH]c1=O)OCO3 | ? | i | -60.9 | i | ? | i
O=C(Nc1cc(S(=O)(=O)N2CCCCC2)ccc1N1CCOCC1)c1cc(=O)[nH]c2ccccc12 | i | 8.28µM | ? | i | ? | i
COc1ccc(C(C(=O)NCc2ccccc2)n2c(=O)c(-c3ccco3)nc3ccccc32)cc1 (configuration not stated) | nt | nt | i | nt | nt | nt
COc1ccc(CNS(=O)(=O)c2ccc3c(c2)CCN3C(=O)C2CC2)cc1 | i | i | -62 | i | nt | i
Cc1ccc(C2=NCC(C)n3nc4ccccc4c32)cc1 (configuration not stated) | nt | nt | i | nt | nt | nt
O=C1c2ccccc2CCCC12N=NCC2c1cccc2ccccc12 (configuration not stated) | 2.82µM | 1.85µM | i | i | 2.62µM | i
O=C(Nc1ccccc1OC(F)F)c1ccc(S(=O)(=O)N2CCOCC2)cc1 | nt | i | ? | i | i | i
COc1ccc(CCNC(=O)c2cccc(S(=O)(=O)N3CCOCC3)c2)cc1OC | i | ? | i | i | ? | i
COc1ccc(/C=N/N=C/c2ccc(OC)c(O)c2)cc1O | i | i | i | i | ? | i
Cc1ccc(S(=O)(=O)/C(C#N)=C/c2c(N3CCOCC3)nc3c(C)cccn3c2=O)cc1 | i | i | i | i | 2.08µM | i
NC(=S)n1[nH]c(-c2ccc([N+](=O)[O-])cc2)c(N=Nc2ccc(Cl)cc2)c1=O | 6.3µM | i | nt | i | ? | i
COCCNC(=O)C(c1cccc(OC)c1)N(C(=O)Cn1nnc2ccccc21)c1cccnc1 (configuration not stated) | i | i | i | i | nt | i
Cc1cc(C)c(C)c(N=Nc2nc3ccccc3n2C)c1C | ? | i | i | i | i | i
C#CCOCCOCCOCCNc1nc(N2CCN(C(=O)Cn3cc(CCO)nn3)CC2)nc(N2CCN(C(=O)[C@H]([C@@H](C)O)n3cc(CCCCN)nn3)CC2)n1 | i | i | i | i | i | i
CC1CCCCC1NC(=O)COC(=O)c1ccc2c(c1Cl)C(=O)c1ccccc1C2=O (configuration not stated) | 25µM | i | -74 | i | i | i
O=C1C=C(c2ccc(Cl)c(C(F)(F)F)c2)C[C@@H](c2ccc3c(c2)OCO3)C1 | ? | i | ? | i | ? | i
CC1CCc2c(sc(NC(=O)COc3ccccc3C(C)(C)C)c2C#N)C1 (configuration not stated) | nt | nt | i | nt | nt | i
CC(C)CC(=O)Nc1cccc(-c2csc(-c3ccccc3)n2)c1 | ? | 6.57µM | i | i | ? | i
COC(=O)C1=C(C)N(Cc2ccco2)C(=O)N[C@@H]1c1ccco1 | i | nt | i | nt | nt | nt
S=C(NCc1ccco1)Nc1ccc(Cl)cn1 | ? | i | i | i | i | 3.2µM
CCCNC(=O)C1(CC2CC(c3ccccc3)=NO2)CCN(C(=O)CCCCCBr)CC1 (configuration not stated) | i | nt | nt | nt | nt | nt
